# Data from PMC11006913.
# Residue numbers refer to the chain shown, from its start.
# What was measured:
# Assay in all cases: PBM; 200 nM protein, PBS
# Conditions in all cases: dsDNA, one strand shown
# NKX2-5 = NKX2-5 (Homo sapiens, UniProt P52952 125-210, R139K)
# HOXB9 [1] = biological target: HOXB9 (Homo sapiens, UniProt P17482 171-250, T197M)
# HOXC9 [2] = biological target: HOXC9 (Homo sapiens, UniProt P31274 178-260, K195R)
# VENTX [3] = biological target: T1, VENTX (Homo sapiens, UniProt O95231 78-163)
# T1 sequence: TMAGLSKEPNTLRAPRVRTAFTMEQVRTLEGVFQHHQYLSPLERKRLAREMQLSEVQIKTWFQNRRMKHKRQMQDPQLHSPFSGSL
# PAX4 [4] = biological target: T2, PAX4 (Homo sapiens, UniProt O43316 9-242, R200K)
# T2 sequence: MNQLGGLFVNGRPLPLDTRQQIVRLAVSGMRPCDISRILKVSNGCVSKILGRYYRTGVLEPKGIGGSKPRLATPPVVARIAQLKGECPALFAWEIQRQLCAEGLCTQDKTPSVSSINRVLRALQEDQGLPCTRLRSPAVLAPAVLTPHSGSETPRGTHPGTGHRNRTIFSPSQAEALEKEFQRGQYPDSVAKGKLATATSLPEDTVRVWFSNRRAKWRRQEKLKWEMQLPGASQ
# VENTX [5] = biological target: T3, VENTX (Homo sapiens, UniProt O95231 78-163, Y115F)
# T3 sequence: T1 sequence with Y38F
# PAX4 [6] = biological target: T4, PAX4 (Homo sapiens, UniProt O43316 9-242)
# T4 sequence: T2 sequence with K192R
# HOXB9 [7] = biological target: HOXB9 (Homo sapiens, UniProt P17482 171-250)
# PAX4 [8] = biological target: T5, PAX4 (Homo sapiens, UniProt O43316 9-242, R200Q)
# T5 sequence: T2 sequence with K192Q
# HOXC9 [9] = biological target: HOXC9 (Homo sapiens, UniProt P31274 178-260, R193K)
# HOXA2 [10] = biological target: HOXA2 (Homo sapiens, UniProt O43364 129-215, R185K)
# PAX4 [11] = biological target: T6, PAX4 (Homo sapiens, UniProt O43316 9-242, F177V)
# T6 sequence: T2 sequence with F169V, K192R
# HOXC10 = HOXC10 (Homo sapiens, UniProt Q9NYD6 254-340, K271E)
# PAX4 [12] = biological target: T7, PAX4 (Homo sapiens, UniProt O43316 9-242, F177Y)
# T7 sequence: T2 sequence with F169Y, K192R
# VAX1 = VAX1 (Homo sapiens, UniProt Q5SQQ9 86-172)
# HOXB9 [13] = biological target: HOXB9 (Homo sapiens, UniProt P17482 171-250, R186Q)
# HOXC9 [14] = biological target: HOXC9 (Homo sapiens, UniProt P31274 178-260, R222W)
# PAX4 [15] = biological target: T8, PAX4 (Homo sapiens, UniProt O43316 9-242, R227W)
# T8 sequence: T2 sequence with K192R, R219W
# HOXA2 [16] = biological target: HOXA2 (Homo sapiens, UniProt O43364 129-215, Y150S)
# HOXA2 [17] = biological target: HOXA2 (Homo sapiens, UniProt O43364 129-215)
# Chain of HOXA2 (Homo sapiens, UniProt O43364 129-215) (O43364 129-215): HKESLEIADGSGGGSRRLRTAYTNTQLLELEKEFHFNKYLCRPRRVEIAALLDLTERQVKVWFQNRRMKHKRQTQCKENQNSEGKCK
# Chain of NKX2-5 (P52952 125-210 R139K): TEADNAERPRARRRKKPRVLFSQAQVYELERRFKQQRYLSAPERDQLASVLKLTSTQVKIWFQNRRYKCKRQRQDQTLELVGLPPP
# Chain of HOXB9 (Homo sapiens, UniProt P17482 171-250) (P17482 171-250): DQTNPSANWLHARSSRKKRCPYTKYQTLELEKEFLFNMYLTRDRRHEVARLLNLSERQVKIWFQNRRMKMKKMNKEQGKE
# Chain of VAX1 (Q5SQQ9 86-172): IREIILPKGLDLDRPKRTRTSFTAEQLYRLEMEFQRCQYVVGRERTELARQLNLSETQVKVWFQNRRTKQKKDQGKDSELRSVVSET
# Chain of HOXC10 (Q9NYD6 254-340 K271E): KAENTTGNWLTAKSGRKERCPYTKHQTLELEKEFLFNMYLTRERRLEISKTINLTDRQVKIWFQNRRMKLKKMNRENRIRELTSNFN
# Chain of HOXB9 (Homo sapiens, UniProt P17482 171-250, T197M) (P17482 171-250 T197M): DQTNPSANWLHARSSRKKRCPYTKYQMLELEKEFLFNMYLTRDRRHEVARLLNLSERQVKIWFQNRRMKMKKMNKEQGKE
# Chain of HOXA2 (Homo sapiens, UniProt O43364 129-215, Y150S) (O43364 129-215 Y150S): as the sequence (O43364 129-215) above, with Y22S counted along it
# Chain of HOXC9 (Homo sapiens, UniProt P31274 178-260, R222W) (P31274 178-260 R222W): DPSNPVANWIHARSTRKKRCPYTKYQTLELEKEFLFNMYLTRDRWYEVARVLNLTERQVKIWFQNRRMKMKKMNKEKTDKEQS
# Chain of HOXB9 (Homo sapiens, UniProt P17482 171-250, R186Q) (P17482 171-250 R186Q): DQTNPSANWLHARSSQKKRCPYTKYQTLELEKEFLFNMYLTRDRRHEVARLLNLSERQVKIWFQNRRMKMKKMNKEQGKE
# Chain of HOXC9 (Homo sapiens, UniProt P31274 178-260, R193K) (P31274 178-260 R193K): as the sequence (P31274 178-260 R222W) above, with R16K, W45R counted along it
# Chain of HOXC9 (Homo sapiens, UniProt P31274 178-260, K195R) (P31274 178-260 K195R): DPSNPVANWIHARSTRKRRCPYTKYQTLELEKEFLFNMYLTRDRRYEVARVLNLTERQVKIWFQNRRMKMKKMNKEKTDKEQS
# Chain of HOXA2 (Homo sapiens, UniProt O43364 129-215, R185K) (O43364 129-215 R185K): as the sequence (O43364 129-215) above, with R57K counted along it
sequence,measurement,setting,value
AGACCGCG,binding signal,NKX2-5,"8.9 upbm affinity estimate (log intensity, higher = more binding, comparable within an allelic series)"
ACCATGGT,binding signal,NKX2-5,"9.14 upbm affinity estimate (log intensity, higher = more binding, comparable within an allelic series)"
CCCTGGGC,binding signal,NKX2-5,"8.86 upbm affinity estimate (log intensity, higher = more binding, comparable within an allelic series)"
CCCTTGAC,binding signal,NKX2-5,"11.1 upbm affinity estimate (log intensity, higher = more binding, comparable within an allelic series)"
GGCTCTTA,binding signal,NKX2-5,"11.7 upbm affinity estimate (log intensity, higher = more binding, comparable within an allelic series)"
CACGTCCC,binding signal,NKX2-5,"8.94 upbm affinity estimate (log intensity, higher = more binding, comparable within an allelic series)"
GATGAGTA,binding signal,NKX2-5,"11 upbm affinity estimate (log intensity, higher = more binding, comparable within an allelic series)"
CGCGCAGC,binding signal,NKX2-5,"8.7 upbm affinity estimate (log intensity, higher = more binding, comparable within an allelic series)"
ACCAAACC,binding signal,NKX2-5,"8.82 upbm affinity estimate (log intensity, higher = more binding, comparable within an allelic series)"
CGCCAGGA,binding signal,NKX2-5,"8.64 upbm affinity estimate (log intensity, higher = more binding, comparable within an allelic series)"
ACAGCGCC,binding signal,NKX2-5,"8.89 upbm affinity estimate (log intensity, higher = more binding, comparable within an allelic series)"
GGCAAGCC,binding signal,NKX2-5,"8.94 upbm affinity estimate (log intensity, higher = more binding, comparable within an allelic series)"
CACTAAAG,binding signal,NKX2-5,"10.9 upbm affinity estimate (log intensity, higher = more binding, comparable within an allelic series)"
ACTAGTAC,binding signal,NKX2-5,"10.7 upbm affinity estimate (log intensity, higher = more binding, comparable within an allelic series)"
AACGGTGG,binding signal,NKX2-5,"9.06 upbm affinity estimate (log intensity, higher = more binding, comparable within an allelic series)"
GCAACGCA,binding signal,NKX2-5,"9.03 upbm affinity estimate (log intensity, higher = more binding, comparable within an allelic series)"
CCCGTCAG,binding signal,NKX2-5,"9.01 upbm affinity estimate (log intensity, higher = more binding, comparable within an allelic series)"
GGCTATTA,binding signal,NKX2-5,"10.7 upbm affinity estimate (log intensity, higher = more binding, comparable within an allelic series)"
AAGTGAGT,binding signal,NKX2-5,"11.4 upbm affinity estimate (log intensity, higher = more binding, comparable within an allelic series)"
TCACTCGA,binding signal,NKX2-5,"10.9 upbm affinity estimate (log intensity, higher = more binding, comparable within an allelic series)"
CCAACGCA,binding signal,NKX2-5,"8.88 upbm affinity estimate (log intensity, higher = more binding, comparable within an allelic series)"
CCGCACGG,binding signal,NKX2-5,"8.63 upbm affinity estimate (log intensity, higher = more binding, comparable within an allelic series)"
CTAGTACA,binding signal,NKX2-5,"10.5 upbm affinity estimate (log intensity, higher = more binding, comparable within an allelic series)"
GCCGGCAA,binding signal,NKX2-5,"9.18 upbm affinity estimate (log intensity, higher = more binding, comparable within an allelic series)"
CACTACAC,binding signal,NKX2-5,"10.6 upbm affinity estimate (log intensity, higher = more binding, comparable within an allelic series)"
CACTGCCG,binding signal,NKX2-5,"9 upbm affinity estimate (log intensity, higher = more binding, comparable within an allelic series)"
CGACACTC,binding signal,NKX2-5,"10.6 upbm affinity estimate (log intensity, higher = more binding, comparable within an allelic series)"
CCTGGGCA,binding signal,NKX2-5,"8.92 upbm affinity estimate (log intensity, higher = more binding, comparable within an allelic series)"
TCTGCAGA,binding signal,NKX2-5,"9.09 upbm affinity estimate (log intensity, higher = more binding, comparable within an allelic series)"
CCGCAGTC,binding signal,NKX2-5,"8.8 upbm affinity estimate (log intensity, higher = more binding, comparable within an allelic series)"
ATAAGATG,binding signal,NKX2-5,"10.5 upbm affinity estimate (log intensity, higher = more binding, comparable within an allelic series)"
CACAAGAG,binding signal,NKX2-5,"11.1 upbm affinity estimate (log intensity, higher = more binding, comparable within an allelic series)"
ATAAGTGA,binding signal,NKX2-5,"12.2 upbm affinity estimate (log intensity, higher = more binding, comparable within an allelic series)"
ACTCTACT,binding signal,NKX2-5,"10.7 upbm affinity estimate (log intensity, higher = more binding, comparable within an allelic series)"
AACGCGGA,binding signal,NKX2-5,"8.76 upbm affinity estimate (log intensity, higher = more binding, comparable within an allelic series)"
CGGGTGGC,binding signal,NKX2-5,"8.45 upbm affinity estimate (log intensity, higher = more binding, comparable within an allelic series)"
AGGCGAGC,binding signal,NKX2-5,"9.02 upbm affinity estimate (log intensity, higher = more binding, comparable within an allelic series)"
TGCGCGCA,binding signal,NKX2-5,"9.19 upbm affinity estimate (log intensity, higher = more binding, comparable within an allelic series)"
GATAATTA,binding signal,HOXB9 [1],"10.5 upbm affinity estimate (log intensity, higher = more binding, comparable within an allelic series)"
same,binding signal,HOXC9 [2],"12.9 upbm affinity estimate (log intensity, higher = more binding, comparable within an allelic series)"
same,binding signal,VENTX [3],"12.8 upbm affinity estimate (log intensity, higher = more binding, comparable within an allelic series)"
same,binding signal,PAX4 [4],"12 upbm affinity estimate (log intensity, higher = more binding, comparable within an allelic series)"
same,binding signal,VENTX [5],"12.3 upbm affinity estimate (log intensity, higher = more binding, comparable within an allelic series)"
same,binding signal,PAX4 [6],"12.6 upbm affinity estimate (log intensity, higher = more binding, comparable within an allelic series)"
same,binding signal,HOXB9 [7],"11.9 upbm affinity estimate (log intensity, higher = more binding, comparable within an allelic series)"
same,binding signal,PAX4 [8],"12.4 upbm affinity estimate (log intensity, higher = more binding, comparable within an allelic series)"
same,binding signal,HOXC9 [9],"12.8 upbm affinity estimate (log intensity, higher = more binding, comparable within an allelic series)"
same,binding signal,HOXA2 [10],"13.8 upbm affinity estimate (log intensity, higher = more binding, comparable within an allelic series)"
same,binding signal,PAX4 [11],"10.8 upbm affinity estimate (log intensity, higher = more binding, comparable within an allelic series)"
same,binding signal,HOXC10,"12.2 upbm affinity estimate (log intensity, higher = more binding, comparable within an allelic series)"
same,binding signal,PAX4 [12],"11.3 upbm affinity estimate (log intensity, higher = more binding, comparable within an allelic series)"
same,binding signal,VAX1,"13.7 upbm affinity estimate (log intensity, higher = more binding, comparable within an allelic series)"
same,binding signal,HOXB9 [13],"11.8 upbm affinity estimate (log intensity, higher = more binding, comparable within an allelic series)"
same,binding signal,HOXC9 [14],"11.1 upbm affinity estimate (log intensity, higher = more binding, comparable within an allelic series)"
same,binding signal,PAX4 [15],"11.2 upbm affinity estimate (log intensity, higher = more binding, comparable within an allelic series)"
same,binding signal,HOXA2 [16],"10.9 upbm affinity estimate (log intensity, higher = more binding, comparable within an allelic series)"
same,binding signal,HOXA2 [17],"13.2 upbm affinity estimate (log intensity, higher = more binding, comparable within an allelic series)"
